Assays:
Settings in all cases: concentration: 1 μM,replicates: in singlicate; n = 1
PLK2 = system: PLK2
PLK3 = system: PLK3
PLK4 = system: PLK4
PRKCD = system: PRKCD
PRKCE = system: PRKCE
PRKCH = system: PRKCH
PRKCI = system: PRKCI
PRKCQ = system: PRKCQ
PRKD1 = system: PRKD1
PRKD2 = system: PRKD2
PRKD3 = system: PRKD3
PRKG1 = system: PRKG1
PRKG2 = system: PRKG2
PRKR = system: T1, PRKR
T1 construct: gene EIF2AK2

PRKX = system: PRKX
PRP4 = system: PRP4
PYK2 = system: T2, PYK2
T2 construct: gene PTK2B

QSK = system: QSK
RAF1 = system: RAF1
RET = system: RET
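Also: KINOMEscan kinase panel screen.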

Row | Compound | %Inh (PLK2) | %Inh (PLK3) | %Inh (PLK4) | %Inh (PRKCD) | %Inh (PRKCE) | %Inh (PRKCH) | %Inh (PRKCI) | %Inh (PRKCQ) | %Inh (PRKD1) | %Inh (PRKD2) | %Inh (PRKD3) | %Inh (PRKG1) | %Inh (PRKG2) | %Inh (PRKR) | %Inh (PRKX) | %Inh (PRP4) | %Inh (PYK2) | %Inh (QSK) | %Inh (RAF1) | %Inh (RET)
1 | CC(=O)Nc1ccc(-c2cc3ncnc(SCC(=O)O)c3s2)cc1 | 15% | 7% | 47% | 22% | 10% | 1% | 0% | 18% | 22% | 0% | 7% | 1% | 10% | 23% | 24% | 22% | 0% | 1% | 14% | 15%
2 | Cn1ccc2ncnc(Oc3ccc(NC(=O)Nc4cccc(C(F)(F)F)c4)c(Cl)c3)c21 | 2% | 22% | 9% | 0% | 0% | 0% | 8% | 7% | 0% | 15% | 9% | 0% | 7% | 0% | 0% | 5% | 6% | 0% | 80% | 100%
3 | COc1cc2c(Nc3ccc(NC(=O)c4ccccc4)cc3)ncnc2cc1OCCCN1CCOCC1 [GSK301329] | 0% | 0% | 36% | 6% | 0% | 0% | 0% | 9% | 0% | 4% | 0% | 0% | 21% | 0% | 22% | 0% | 0% | 18% | 1% | 79%
4 | Cl.Nc1n[nH]c2cc(-c3ccccn3)ccc12 [GSK2189892] | 0% | 0% | 0% | 0% | 0% | 13% | 8% | 7% | 0% | 10% | 0% | 0% | 0% | 0% | 13% | 24% | 0% | 0% | 6% | 2%
5 | CN1CCN(CCNc2nc3cc(Oc4ccc(NC(=O)Nc5cc(C(F)(F)F)ccc5F)cc4)ccc3[nH]2)CC1.Cl.Cl [GW768504] | 0% | 0% | 8% | 9% | 0% | 0% | 0% | 0% | 0% | 14% | 0% | 2% | 0% | 24% | 0% | 0% | 18% | 0% | 75% | 99.9%
6 | O=C(NCC1CC1)c1ccc(-c2cc(C(=O)NC3CC3)ccc2F)cc1 [GW810445] | 0% | 0% | 0% | 0% | 27% | 0% | 0% | 0% | 0% | 0% | 0% | 0% | 0% | 0% | 0% | 16% | 0% | 0% | 0% | 4%
7 | c1ccc(Oc2ccc(Nc3ccnc4ccc(-c5ccccn5)cc34)cc2)cc1 [GW407034] | 0% | 0% | 15% | 0% | 3% | 0% | 0% | 27% | 0% | 5% | 33% | 0% | 0% | 0% | 12% | 4% | 0% | 14% | 19% | 6%
8 | Nc1nccc(-c2ccc3c(N)n[nH]c3c2)n1 [GSK1034945] | 0% | 0% | 0% | 0% | 0% | 11% | 3% | 21% | 0% | 0% | 4% | 0% | 68% | 0% | 68% | 27% | 8% | 0% | 17% | 9%
9 | O=C(Nc1n[nH]c2cc(-c3ccco3)ccc12)C1CC1 [SB-737447] | 6% | 8% | 20% | 4% | 0% | 8% | 29% | 5% | 0% | 0% | 0% | 0% | 0% | 0% | 0% | 13% | 23% | 20% | 0% | 0%
